Measurements taken from PubChem BioAssay (NCI).
This is part of a sample that, as a whole, favours compounds with a hit. Of some 83,000 tested, about 20% had one in any assay.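 The test compound was applied at a single concentration to cells in 96-well plates for 48 hours, and percent growth was recorded.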 Activity calls are given as the source filed them. The calls were made as follows: active = growth percent below 10; inactive = the rest.

Experiments:
Assay in all cases: NCI-60 one-dose screen, 48 h (100 = growth as untreated, 0 = no growth, -100 = all killed)
Conditions in all cases: 10 µM unless noted
T-47D breast = system: T-47D breast
MDA-MB-435 melanoma = system: MDA-MB-435 melanoma
SW-620 colon = system: SW-620 colon
MCF7 breast = system: MCF7 breast
HCT-116 colon = system: HCT-116 colon
KM12 colon = system: KM12 colon
HCC-2998 colon = system: HCC-2998 colon
BT-549 breast = system: BT-549 breast

Measured: growth

Cc1ccc(-c2cc(-c3nnc(SCC(=O)c4ccccc4)o3)c3ccccc3n2)cc1
inactive: T-47D breast 93% | MDA-MB-435 melanoma 93.5% | SW-620 colon 101% | MCF7 breast 91.2% | HCT-116 colon 99% | KM12 colon 94.1%

COc1ccc(Cl)cc1NC(=O)c1cc2c(n1C)-c1nc(NC(=O)C(C)C)sc1CC2
inactive: T-47D breast 68.2% | MDA-MB-435 melanoma 93.8% | SW-620 colon 90.5% | MCF7 breast 84.5% | HCT-116 colon 44.6% | HCC-2998 colon 122% | KM12 colon 92.7%

CCOC(=O)C1CSC(C)(C(=O)OCC)N1 (centres undefined)
inactive: T-47D breast 99.8% | MDA-MB-435 melanoma 103% | SW-620 colon 104% | MCF7 breast 93.4% | HCT-116 colon 96.6% | HCC-2998 colon 101% | KM12 colon 107%

CCOC(=O)C1CN(Cc2ccccc2)C(=O)C1=O (centres undefined)
inactive: T-47D breast 104% | SW-620 colon 95% | MCF7 breast 100% | HCT-116 colon 92.9% | HCC-2998 colon 118% | KM12 colon 108%

Oc1ccc(Cl)cc1Sc1cc(Cl)ccc1O
inactive: T-47D breast 75.8% | SW-620 colon 103% | MCF7 breast 91.3% | HCT-116 colon 86.9% | HCC-2998 colon 106% | KM12 colon 106%

NS(=O)(=O)c1ccc(CCN2C(=O)/C(=C\c3ccc(Cl)cc3)C=C2c2ccc(Oc3ccccc3)cc2)cc1
inactive: T-47D breast 66.7% | SW-620 colon 83% | MCF7 breast 39.3% | HCT-116 colon 65% | HCC-2998 colon 89% | KM12 colon 62.4%

Nc1ncnc2c1c(-c1ccc(Oc3ccccc3)cc1)nn2C[C@@H]1SSC[C@H]1O
inactive: SW-620 colon 90.4% | MCF7 breast 11.4% | HCT-116 colon 46.4% | KM12 colon 34.8%
active: T-47D breast 3.82% | MDA-MB-435 melanoma 8.48%

O=C(N/N=C1\SCC(=O)N1c1ccccc1)c1cc(-c2cc3ccccc3o2)nn1-c1ccccc1
inactive: T-47D breast 101% | MDA-MB-435 melanoma 102% | SW-620 colon 104% | MCF7 breast 99.9% | HCT-116 colon 96.5% | HCC-2998 colon 176% | KM12 colon 119%

O=[N+]([O-])c1cccc2cc(S(=O)(=O)O)ccc12
inactive: T-47D breast 98.9% | MDA-MB-435 melanoma 110% | SW-620 colon 99.9% | MCF7 breast 97.2% | HCT-116 colon 97.6% | HCC-2998 colon 100% | KM12 colon 108%

O=C1C(SCCO)=C(SCCO)C(=O)N1c1ccc(-c2ccccc2)cc1
active: SW-620 colon -66.9%
inactive: T-47D breast 24% | MDA-MB-435 melanoma 92.2% | MCF7 breast 80.5% | HCT-116 colon 13.7% | HCC-2998 colon 79.8% | KM12 colon 83.4%

CCOc1cccc(Nc2nc(N)nc3[nH]c4ccc(O)cc4c23)c1
inactive: T-47D breast 18.8% | MDA-MB-435 melanoma 84.2% | SW-620 colon 76.1% | MCF7 breast 43.1% | HCT-116 colon 72.9% | HCC-2998 colon 89.8% | KM12 colon 87.6%

O=C1OC(=O)C2C3CC(c4ccccc43)C12 (centres undefined)
inactive: T-47D breast 103% | SW-620 colon 101% | MCF7 breast 97.7% | HCT-116 colon 89.2% | HCC-2998 colon 106% | KM12 colon 105%

CC(=O)O[C@@H]1[C@@H](OC(C)=O)[C@H](OC(C)=O)CO[C@H]1Nc1cccc2ccccc12
inactive: T-47D breast 86.6% | MDA-MB-435 melanoma 102% | SW-620 colon 98.4% | HCC-2998 colon 94.2% | KM12 colon 84.2%

Oc1ccc(O)c(-[n+]2ccccc2)c1
inactive: T-47D breast 110% | MDA-MB-435 melanoma 109% | SW-620 colon 96.9% | MCF7 breast 102% | HCT-116 colon 93.3% | KM12 colon 107%

COc1ccc(/C(=C/c2cc(OC)c(OC)c(OC)c2)[N+](=O)[O-])cc1
active: T-47D breast 6.27% | MDA-MB-435 melanoma 7.21% | SW-620 colon -31% | MCF7 breast 1.7%
inactive: HCT-116 colon 11.8% | KM12 colon 15.5%

CCc1cccc(-c2ccccc2)c1
inactive: T-47D breast 110% | MDA-MB-435 melanoma 109% | SW-620 colon 99.8% | MCF7 breast 105% | HCT-116 colon 98.8% | HCC-2998 colon 110% | KM12 colon 102%

O=C(Nc1ccc(-n2cc(-c3ccncc3)c(-c3ccc(O)c(Cl)c3)n2)cc1)c1ccc(Cl)c(C(F)(F)F)c1
inactive: T-47D breast 39.8% | MDA-MB-435 melanoma 16% | SW-620 colon 26.7% | HCC-2998 colon 25.9% | KM12 colon 15%
active: HCT-116 colon 9.26%

O=C(Cn1c2ccccc2c2ccncc21)N/N=C/c1cc(O)c(O)c(O)c1
inactive: T-47D breast 98.2% | SW-620 colon 109% | MCF7 breast 106% | HCT-116 colon 101% | HCC-2998 colon 105% | KM12 colon 95.3%

O=c1c2ccccc2[nH]n1Cc1ccc2c(c1)OCO2
inactive: T-47D breast 88.9% | MDA-MB-435 melanoma 105% | SW-620 colon 108% | MCF7 breast 90.8% | HCT-116 colon 99.9% | HCC-2998 colon 106% | KM12 colon 102%

CN1CCN(Cn2nc(-c3cc(Cl)cc(Cl)c3Cl)n(/N=C/c3ccc(Cl)cc3)c2=S)CC1
inactive: MDA-MB-435 melanoma 107% | SW-620 colon 110% | MCF7 breast 95.5% | HCT-116 colon 89.4% | HCC-2998 colon 103% | KM12 colon 107%

COc1ccc(C(=O)NC(=O)Nc2ccc3c(c2)NC(=O)/C3=C\c2[nH]c(C)c(C(=O)O)c2C)cc1
inactive: BT-549 breast 89% | MDA-MB-435 melanoma 85.2% | SW-620 colon 52.6% | MCF7 breast 75% | HCT-116 colon 48.1% | HCC-2998 colon 97.7% | KM12 colon 17.8%

Nc1nc(Nc2ccc(OCc3cccc(F)c3)cc2)c2c(n1)[nH]c1ccc(O)cc12
active: BT-549 breast -84.9% | MDA-MB-435 melanoma -41% | SW-620 colon -49.5% | MCF7 breast -82.7% | HCT-116 colon -97.1% | HCC-2998 colon -17.6% | KM12 colon -48%

C=C1C(=O)O[C@H]2[C@H]1CC/C(COC(=O)c1cc(OC)c(OC)c(OC)c1)=C\CC[C@@]1(C)O[C@@H]21
active: BT-549 breast -42% | MDA-MB-435 melanoma -53% | SW-620 colon -49.5% | MCF7 breast -16.5% | HCT-116 colon -84.8%
inactive: HCC-2998 colon 41.2% | KM12 colon 54.5%

COC1OCC(OS(=O)(=O)c2ccc(C)cc2)C(OC(=O)c2ccccc2)C1OC(=O)c1ccccc1 (centres undefined)
inactive: BT-549 breast 39.1% | SW-620 colon 19.5% | MCF7 breast 22.6% | HCT-116 colon 32.4% | HCC-2998 colon 56.9% | KM12 colon 30.7%
active: MDA-MB-435 melanoma -5.87%

Nc1nc(-c2cc3c(cc2Cl)NC(=O)/C3=C/c2ccccc2)cs1
inactive: BT-549 breast 55.7% | MDA-MB-435 melanoma 24.4% | SW-620 colon 40.4% | HCT-116 colon 14.5% | HCC-2998 colon 58% | KM12 colon 45.5%
active: MCF7 breast 7.09%

COc1cc(/C=C/C(=O)c2c(C)[n+]([O-])c3ccccc3[n+]2[O-])ccc1O
inactive: BT-549 breast 89.5% | SW-620 colon 92.9% | MCF7 breast 93% | HCT-116 colon 91.2% | HCC-2998 colon 116% | KM12 colon 108%

O=C(O)c1cccc(S(=O)(=O)c2ccccc2)c1
inactive: BT-549 breast 107% | MDA-MB-435 melanoma 94.2% | SW-620 colon 98.5% | MCF7 breast 90.4% | HCT-116 colon 109% | HCC-2998 colon 104% | KM12 colon 97.4%

COc1ccc(-c2cc3ccc(N(C)C)cc3nc2N)c(F)c1
inactive: BT-549 breast 18.8% | MDA-MB-435 melanoma 13.9% | SW-620 colon 42.5% | MCF7 breast 14.7% | HCT-116 colon 19.3% | HCC-2998 colon 51.8% | KM12 colon 35%

CCNc1ncnc2n[nH]nc12
inactive: BT-549 breast 94% | MDA-MB-435 melanoma 99.5% | SW-620 colon 95.8% | MCF7 breast 98.3% | HCT-116 colon 98.8% | HCC-2998 colon 106% | KM12 colon 105%
